Screens as filed in PubChem.
Hits are enriched below; roughly 0.45% of the tested compounds scored in any of these assays.
Anesthetic bind: qHTS Assay for Identification of Novel General Anesthetics. Ferritin light chain (Equus caballus), P02791. Potency, µM (titrated, usually from 77.5 µM), for the others: at the highest dose activity change, negative = displacement, hits mostly inhibitors. AID 485281, 2010. apoferritin/1-aminoanthracene competitive binding, fluorescence. 350,000 compounds, 0.074% hits; also: % is scaled to controls: 0 for no effect and ±100 for the full control effect; nearly all actives have a fitted effect of over 20% in size
Target sequence (P02791 2-175 limits assumed): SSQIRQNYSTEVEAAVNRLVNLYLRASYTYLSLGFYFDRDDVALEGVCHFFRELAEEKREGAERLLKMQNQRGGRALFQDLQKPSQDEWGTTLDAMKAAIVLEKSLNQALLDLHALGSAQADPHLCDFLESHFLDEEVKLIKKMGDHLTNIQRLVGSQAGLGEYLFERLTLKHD
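Horse-spleen apoferritin (10 uM) in 50% saturated 1-aminoanthracene in PBS was incubated 10 min at room temperature with compound. Fluorescence (ex 380, em 535 nm) was normalized to free and bound 1-AMA, with concentration-response fitted by a four-parameter Hill equation.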
B2AR arrestin: qHTS assay of beta-arrestin-biased ligands of beta2-adrenergic receptor | Beta-2 adrenergic receptor (Homo sapiens), P07550 | beta-arrestin recruitment to beta2AR, cell-based reporter | Potency, µM (top dose mostly 46.1 µM), without a hit: at the top dose activation, usual class: activators | 330,000 compounds, 0.02% hits;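 also: 0% = DMSO controls and full agonism = EC100 isoproterenol or metaproterenol; nearly all actives have a fitted effect of over 65% in size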
Pin1 inh: qHTS Assay to Find Inhibitors of Pin1; Peptidyl-prolyl cis-trans isomerase NIMA-interacting 1 (Homo sapiens), Q13526; Pin1 FP peptide displacement, HiFluor488, 10 min; Potency, µM (highest dose often 115 µM), for the others: at the highest dose activity, negative = inhibition, most hits filed as inhibitors; 390,000 compounds, 0.009% hits; active = well fitted inhibition curve with a large enough effect in the polarisation, with a control signal flat, not every such curve was filed as active; inconclusive = small, poorly fitted or top-dose-only effect, or effect the other way, or a change in a side signal; inactive = no such curve, though single readings can be large or run the other way; the % refers to the polarisation; also: % is scaled to controls: 0 for no effect and ±100 for the full control effect
Target sequence (Q13526 whole entry, looked up): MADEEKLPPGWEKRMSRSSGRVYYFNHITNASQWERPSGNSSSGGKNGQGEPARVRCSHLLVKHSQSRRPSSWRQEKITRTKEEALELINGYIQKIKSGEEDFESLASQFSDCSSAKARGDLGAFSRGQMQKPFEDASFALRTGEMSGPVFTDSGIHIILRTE
FEN1 inh-1: qHTS Assay for the Inhibitors of Human Flap endonuclease 1 (FEN1) | Recombinant FEN1 flap cleavage, fluorescence, 15 min | P39748 | 390,000 compounds, 0.35% hits | AID 588795, 2011 | Potency, µM (top dose mostly 114 µM), without a hit: top-dose activity change, negative = inhibition, usual class: inhibitors; also: % is scaled to controls: 0 for no effect and ±100 for the full control effect; nearly all actives have a fitted effect of over 65% in size
Target sequence (P39748 whole entry, looked up): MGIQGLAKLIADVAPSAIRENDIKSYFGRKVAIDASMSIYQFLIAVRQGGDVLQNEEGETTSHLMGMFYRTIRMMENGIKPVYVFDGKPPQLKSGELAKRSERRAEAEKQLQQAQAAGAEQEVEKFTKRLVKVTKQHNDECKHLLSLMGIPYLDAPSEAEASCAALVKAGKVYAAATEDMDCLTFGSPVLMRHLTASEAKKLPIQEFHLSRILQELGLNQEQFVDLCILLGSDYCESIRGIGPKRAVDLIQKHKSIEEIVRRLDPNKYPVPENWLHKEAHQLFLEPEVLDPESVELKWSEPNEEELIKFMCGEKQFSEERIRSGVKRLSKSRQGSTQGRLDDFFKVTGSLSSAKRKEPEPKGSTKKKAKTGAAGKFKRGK
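Quantitative HTS format: each compound was titrated, incubated with 10 nM nuclease for 15 min at room temperature, then challenged with flap substrate at 50 nM final. Signal change over 15 min gave concentration–effect curves.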
Tb PGK inh: qHTS Assay to Find Inhibitors of Phosphoglycerate Kinase; PGK/GAPDH coupled, Kinase-Glo luminescence, 60 min; AID 602233, 2012; Phosphoglycerate kinase, glycosomal (Trypanosoma brucei brucei), P07378; 380,000 compounds, 0.043% hits; Potency, µM (series often up to 57.5 µM), for the others: at the highest dose activity change, negative = inhibition, hits mostly inhibitors; also: % is scaled to controls: 0 for no effect and ±100 for the full control effect; nearly all actives have a fitted effect of over 60% in size
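Luminescent ATP detection (Kinase-Glo Plus) follows a 60-minute room-temperature incubation, with wells lacking PGK as controls. Buffer: 100 mM TEA (pH 7.6), 5 mM MgCl2, 0.01% Tween-20. Coupling enzyme GAPDH (100 nM final) supplies unstable 1,3-BPG in-well.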
BCR signal inh: qHTS Assay to Find Inhibitors of Chronic Active B-Cell Receptor Signaling. ABC-DLBCL IkBa-CBG/CBR reporter, luminescence ratio, 4 h. Potency, µM (doses to about 46.1 µM), for the others: top-dose activity change, negative = inhibition, actives largely listed as inhibitors. 340,000 compounds, 0.05% hits; active = well fitted inhibition curve with a large enough effect in the signal ratio, with a control signal flat, not every such curve was filed as active; inconclusive = small, poorly fitted or top-dose-only effect, or effect the other way, or a change in a side signal; the % refers to the signal ratio;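 also: plate controls were basal doxycycline-induced cells for no effect and cells given 10 µM MG132 for full effect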
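Compounds up to 46 uM were incubated four hours with TMD8 cells whose green CBG68 luciferase is fused to IkappaBalpha; red CBR luminescence normalised the signal, and concentration-effect curves were fitted to fusion, red and ratio data.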
FEN1 inh-2: qHTS Assay for the Inhibitors of FEN1: Confirmatory Assay for Cherry-picked Compounds; shares compounds with FEN1 inh-1; FEN1 flap cleavage, TAMRA/BHQ2 fluorogenic DNA substrate; Potency, µM, hits mostly inhibitors; 880 compounds, 79% hits; also: nearly all actives have a fitted effect of over 60% in size
Active calls of the source: *; i = inactive; u = inconclusive; x = no result shown; [ ] = another dose, or the depositor's remark. Unless noted, calls follow the shape of the dose curve; as a rule, active = well fitted curve in the direction sought with a large enough effect; inconclusive = small, poorly fitted or top-dose-only effect, or another doubt; inactive = no such curve, though single readings can be large; an effect the other way counts as inactive or inconclusive. Potency is read from the fitted curve at half-maximal effect.

SMILES	Anesthetic bind	B2AR arrestin	Pin1 inh	FEN1 inh-1	Tb PGK inh	BCR signal inh	FEN1 inh-2
Cc1c2cnccc2c(C)c2c1oc1ccccc12	x	x	2.6%	35.5µM*	2.8%	x	37.9*
O=c1c2ccccc2nc2sc(Nc3cccc(Br)c3)nn12	x	x	0.0%	x	x	x	x
NC(=O)C1CCN(c2nnc(-c3ccc(Br)cc3)s2)CC1	x	x	-1.5%	x	x	x	x
O=S(=O)(O)c1cccc(N=Nc2c(O)ccc3ccccc23)c1	-3.6%	0.0%	u	u	-13.2%	20.1%	x
CC(C)N1CCc2c(sc(NC(=O)C3CC3)c2-c2nc3ccccc3s2)C1	x	x	u	x	x	x	15.1*
Cc1ccc2nc(Cl)c3cc(C(=O)NCCCN4CCCC4)sc3c2c1	-8.2%	0.1%	6.7%	22.4µM*	6.9%	u	47.8*
Cc1cc(NC(=O)CSc2nc3cc(Cl)ccc3o2)no1	6.0%	-0.4%	7.2%	4.9%	-8.1%	1.1%	x
CC(C)(C)n1ncc2c(=O)n(Cc3cccc(-c4cccs4)c3)cnc21	x	x	x	-47.0%	x	x	x
CC1=CC(O)=NS(=O)(=O)O1	x	x	x	3.4%	x	x	x
CC(C)CNC(=O)COC(=O)c1c2c(nc3ccccc13)/C(=C\c1cccs1)CC2	x	x	u	-7.2%	-9.5%	x	x
O=C(NCCCCc1ccccc1)C1CCN(c2nc(-c3ccc(Br)cc3)cs2)CC1	x	x	41.1%	x	x	x	x
O=C(N/N=C/c1cc(Br)c(O)c(Br)c1)c1cc2c(ccc3ccccc32)o1	2.4%	0.2%	x	56.2µM*	-24.0%	u	42.6*
NNc1nc2c(-c3ccc(Cl)cc3)nnn2c2ccccc12	5.7%	-0.2%	49.7%	-12.1%	2.5%	u	x
O=C(N/N=C/c1cccnc1)c1cc(O)c(O)c(O)c1	-2.6%	-0.2%	u	3.98µM*	-1.2%	-26.0%	6.01*
COc1cc(C)c2c(c1C=O)Oc1c(c(C)c(O)c3c1C(O)OC3=O)OC2=O (stereo not given)	-10.3%	-0.2%	u	u	u	14.8%	75.7*
Cc1cccc(N/N=C/c2ccc(O)c(O)c2O)c1	3.5%	0.3%	-10.1%	25.1µM*	-6.0%	u	u
Cc1nc2ccccc2c(=O)n1/N=C/c1ccc(O)c(O)c1O	6.5%	-0.3%	u	u	-0.1%	-0.4%	10.7*
O=C(O)c1ccc(N2C(=O)c3cccc4c(C(=O)O)ccc(c34)C2=O)cc1	-4.6%	0.0%	u	50.1µM*	u	8.0%	21.3*
O=C(N/N=C/c1cc(Cl)c(O)c(Cl)c1)c1cc2c(ccc3ccccc32)o1	-13.6%	-0.1%	u	50.1µM*	-18.4%	u	u
S=C(NCCCN(Cc1ccc(Cl)c(Cl)c1)c1ccc(Br)cn1)NCCc1cnc[nH]1	x	x	-4.0%	x	x	x	x
C[C@@H]1O[C@@H](O[C@H]2[C@H](O)[C@@H](O)[C@H](Oc3c(-c4ccc(O)c(O)c4)oc4cc(O)cc(O)c4c3=O)O[C@@H]2CO)[C@H](O)[C@H](O)[C@H]1O	x	0.1%	0.7%	u	-15.5%	-3.3%	x
O=S(=O)(O)c1ccc(O)c2cc(Nc3ccccc3)ccc12	x	x	8.49µM*	7.94µM*	5.01µM*	x	8.49*
COc1ccc(C2Nc3ccccc3C(=O)N2Cc2ccco2)cc1COc1ccccc1 (stereo not given)	x	x	20.9%	x	x	x	x
CC1=NC(Nc2nc(C)c3ccccc3n2)=NC(C)(C)C1	-8.7%	-0.1%	17.8%	39.8µM*	5.3%	0.4%	47.8*
Nc1ccc2nc(-c3ccc(N)c(Cl)c3)[nH]c2c1	49.8%	0.0%	u	50.1µM*	-4.7%	u	21.3*
SMILES	Anesthetic bind	B2AR arrestin	Pin1 inh	FEN1 inh-1	Tb PGK inh	BCR signal inh	FEN1 inh-2
O=S1(=O)N=C(Oc2cccc(-c3ccccc3)c2)c2ccccc21	x	x	-0.9%	x	x	x	x
CC(C)Cn1c(N)c(C(=O)COC(=O)c2ccc([N+](=O)[O-])o2)c(=O)n(C)c1=O	-15.4%	0.0%	-0.7%	u	-8.6%	0.5%	9.53*
CN(C)c1ccc(/C=C2/C[N+](C)(C)C/C(=C/c3ccc(N(C)C)cc3)C2=O)cc1	x	x	u	u	-23.7%	x	u
O=C(NNC(=O)c1cc(O)c(O)c(O)c1)NC1CCCCC1	-17.5%	-1.1%	u	28.2µM*	-0.3%	-5.1%	u
CC(=O)NC1C(=O)N(CCN2CCOCC2)c2ccc(Cl)cc21 (stereo not given)	14.5%	-0.9%	-19.6%	u	u	1.0%	x
C#CCOCCOCCOCCNc1nc(N2CCN(C(=O)CCCCCCCCCCNC(=O)[C@H](CO)n3cc(CCCCCN)nn3)CC2)nc(N2CCN(C(=O)CCCCCCCCCCNC(=O)[C@H](CCCN=C(N)N)n3cc(C[C@@H](C)CC)nn3)CC2)n1	x	0.0%	x	x	x	u	x
CCOc1ccc(Nc2cc(C)c3ccccc3n2)cc1	9.8%	0.0%	-6.6%	2.1%	-7.3%	u	x
CN1CCN(c2nn3c(=O)c4ccccc4nc3s2)CC1	x	x	-3.7%	x	x	x	x
CN(C)C(=O)C1CCN(c2nc(-c3ccc(Br)cc3)cs2)CC1	x	x	-6.0%	x	x	x	x
COc1ccc(C2Nc3ccccc3C(=O)N2CCc2ccccc2)cc1COc1ccc(NC(C)=O)cc1 (stereo not given)	x	x	-2.7%	x	x	x	x
Cc1c(P(=S)(c2ccccc2)c2ccccc2)c2ccccc2n1C(=O)Cc1ccccc1	x	x	7.7%	x	x	x	x
N#Cc1c(SCC(=O)Nc2nc3ccc(Br)cc3s2)sc2c(O)cc(=O)[nH]c12	-13.2%	0.2%	u	28.2µM*	u	7.1%	u
CN(C)CCOC(=O)c1ccc2[nH]c3c(c2c1)CSCC3	-3.4%	-0.8%	-3.5%	50.1µM*	-7.4%	u	84.9*
COc1ccc(C(=O)NC23CC4CC(CC(C4)C2)C3)cc1	-1.2%	0.5%	1.5%	-0.1%	x	-1.0%	x
CCC(c1ccc(O)c(O)c1)C(CC)c1ccc(O)c(O)c1 (stereo not given)	x	x	4.0%	u	7.4%	x	x
CCN1C(=O)c2cccc3c(Cl)ccc(c23)C1=O	-3.6%	-0.2%	-4.2%	-0.5%	-2.1%	-1.6%	x
O=C(c1ccc2c3c(cccc13)C(=O)N(O)C2=O)N1CCCCC1	-6.6%	0.3%	13.2%	11.2µM*	-4.7%	-0.5%	3.01*
N[C@H](C(=O)O)c1cc(O)cc(O)c1	15.4%	x	x	x	x	x	x
CC(C)(C)C1=CC(=Nc2ccccc2N)C=C(C(C)(C)C)C1=O	-12.6%	-2.3%	u	-23.9%	-10.7%	2.2%	x
CCCCNc1c2c3c(cccc3n(C)c1=O)C(=O)c1ccccc1-2	-12.4%	-0.5%	u	u	-10.0%	-12.8%	x
